Assay outcomes as filed in PubChem.
TLR9-MyD88 block: inhibitors of human TLR9-MyD88 binding | CHO BLA complementation TLR9-MyD88, CCF4 FRET ratio | inhibition, % at 4.98 µM | 340,000 tested, 0.21% active;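 active means inhibition above the mean over all tested compounds plus 3 SD, cut at about 21% in these data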
IDE cell inh: cellular human IDE inhibition; inhibition, % at 5.59 µM; HEK cells, FAbetaB cleavage, fluorescence polarization; 320,000 tested, 0.41% active; P14735;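 active means percent inhibition above the average of all tested compounds plus 3 SD, set per screening campaign, cut at about 16% in these data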;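 further: IDE supplied by intact live HEK cells; FP after avidin binding of uncleaved biotin substrate so inhibition keeps polarization high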
TLR4-MyD88 BLA: TLR4-MyD88 interaction inhibition in cells | inhibition, % at 8.4 µM | HeLa CL3-4 TLR4/MyD88 BLA complementation, FRET ratio | O00206+Q99836 | 200,000 tested, 0.18% active | AID 861; in the data active means inhibition above about 25%
NOD2-RIPK2 inh: inhibitors of human NOD2-RIPK2 interaction. 360,000 tested, 0.38% active. inhibition, % at 4.98 µM. CHO BLA complementation NOD2-RIPK2, CCF4 ratio; in the data active means inhibition above about 21%
IDE act: IDE (human) activation, cell-based; AID 493087; activation, % at 5.96 µM; HEK cells, FAbeta-B cleavage, fluorescence polarization; 0% vehicle, 100% cell-free pure enzyme wells; P14735; 340,000 tested, 0.073% active;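 active means activation above the mean of all tested compounds plus 3 SD, set per screening campaign, cut at about 17% in these data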
IDE cell inh cf: cellular human IDE inhibition, confirmation | shares compounds with IDE cell inh | HEK cells, FAbetaB cleavage, fluorescence polarization | inhibition, % at 5.59 µM | 1,200 tested, 51% active | AID 435028;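 active means mean inhibition across triplicate wells above the cutoff set by the earlier primary insulin-degrading enzyme screen, cut at about 16% in these data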
HEK cytotox: counter-screen for IDE inhibitors: cytotoxicity in HEK cells | shares compounds with IDE cell inh | HEK293 cytotoxicity, ATP luminescence | inhibition, % at 5.59 µM | 1,200 tested, 28% active; in the data active means inhibition above about 22%
FP fluor counter: fluorescence interference counter-screen for IDE inhibitors | shares compounds with IDE cell inh | FP counterscreen for fluorescent artifacts, IDE probe project | AID 588718 | 30 tested, under 10 active | IC50, µM; call rule not given here
Each line names hits and unclear results; the compound was inactive in the other large screens (follow-up assays come after a bar, where shown). Shown are actives, neighbours in structure and some others; about 0.86% of the full set was active somewhere.

COc1cc(/C=C(\C#N)c2[nH]nc(N)c2C#N)cc(OC)c1O	IDE cell inh 84.1 | IDE cell inh cf 166.3 | HEK cytotox inactive
COc1cc(/C=C/c2nc3ccccc3c(=O)[nH]2)cc(Br)c1O	IDE cell inh 43.9 (no result: TLR4-MyD88 BLA) | IDE cell inh cf 143.4 | HEK cytotox inactive
Cn1cc(C2=C(c3ccc(Cl)cc3Cl)C(=O)NC2=O)c2ccccc21	IDE cell inh 32.9 (no result: TLR4-MyD88 BLA) | IDE cell inh cf 60.0 | HEK cytotox inactive
CCOC1=C/C(=C/c2c(N)n3nc(CC(=O)N4CCCCC4)sc3nc2=O)C=CC1=O	IDE cell inh 20.6 (no result: TLR4-MyD88 BLA) | IDE cell inh cf 25.9 | HEK cytotox inactive
CC(=O)Nc1ccc(NC(=S)NC(=O)c2ccc(-c3ccccc3)cc2)cc1	none (no result: TLR9-MyD88 block, TLR4-MyD88 BLA, IDE act)
CC1=C(C(=O)N2CCCCCC2)CC(CC(=O)NCCCN(C)C)C(=O)N1Cc1ccc(C(C)(C)C)cc1 (stereo not drawn)	none (no result: TLR9-MyD88 block, IDE cell inh, TLR4-MyD88 BLA, IDE act)
COC1=C/C(=C/c2c(N)n3nc(CC(=O)N4CCCCC4)sc3nc2=O)C=CC1=O	none (no result: TLR4-MyD88 BLA)
COc1cc(/C=C2\SC(N)=NC2=O)cc(Br)c1O	IDE cell inh 55.1 (no result: TLR4-MyD88 BLA) | IDE cell inh cf 70.2 | HEK cytotox inactive
COc1cc(/C=C(\C#N)c2ccccn2)cc(OC)c1O	IDE cell inh 160.0 (no result: TLR4-MyD88 BLA) | IDE cell inh cf 52.5 | HEK cytotox inactive
Cc1ccc(N2CCN(CCc3nc4cc(NC(=O)c5ccco5)ccc4n3C)CC2)cc1	IDE cell inh 19.4 | IDE cell inh cf inactive | HEK cytotox inactive
COc1ccc(NC(=O)C(C2CC2)n2c(=O)c(-c3ccco3)nc3ccccc32)cc1 (stereo not drawn)	none (no result: TLR9-MyD88 block, IDE cell inh, TLR4-MyD88 BLA, IDE act)
CCN(C(C)=O)c1nnc(CSc2nc3ccccc3s2)s1	none (no result: IDE cell inh)
CCOC(=O)c1c(-n2cnnn2)sc2c1CCCC2	none (no result: TLR4-MyD88 BLA)
Clc1ccc(N=NN2CCOCC2)cc1	none (no result: TLR4-MyD88 BLA)
CC(C)NS(=O)(=O)c1ccc(NC(=S)NC(=O)c2ccc(-c3ccccc3)cc2)cc1	IDE cell inh 39.1 | IDE cell inh cf 25.4 | HEK cytotox 37.3
COc1ccc2nc(Nc3sc4c(c3C(N)=O)CCCC4)sc2c1	IDE cell inh 19.6 | IDE cell inh cf inactive | HEK cytotox inactive
O=S(=O)(c1cnc(Cl)c(Cl)c1)N1CCc2ccccc21	none (no result: TLR4-MyD88 BLA)
CCOC1=C/C(=C/c2c(N)n3nc(S(=O)(=O)CC)sc3nc2=O)C=CC1=O	IDE cell inh 21.8 | IDE cell inh cf 112.3 | HEK cytotox inactive
COc1ccc2[nH]c3c(N4CCC(O)(c5cccc(C(F)(F)F)c5)CC4)ncnc3c2c1	IDE cell inh 22.6 | IDE cell inh cf inactive | HEK cytotox 64.9
COc1cc(/C=C2\SC(=O)N(CC(=O)Nc3ccccc3F)C2=O)cc(Cl)c1O	IDE cell inh 47.8 (no result: TLR4-MyD88 BLA) | IDE cell inh cf 95.6 | HEK cytotox inactive
COc1ccc(OC)c2sc(N3CCN(C(=O)c4ccc5ncsc5c4)CC3)nc12	none (no result: TLR4-MyD88 BLA)
O=C(Nc1ccc(N2CCOCC2)c(Cl)c1)c1ccc(Cl)cc1	IDE cell inh 17.5 | IDE cell inh cf inactive | HEK cytotox inactive
COc1ccc(OC)c(/C=C2\Oc3cc(OCC(=O)N4CCC(C(=O)O)CC4)ccc3C2=O)c1	IDE cell inh 22.1 (no result: TLR4-MyD88 BLA) | IDE cell inh cf 65.3 | HEK cytotox inactive
CC1=CC(C)(C)Nc2ccc(OC(=O)CCN3C(=O)c4ccccc4C3=O)cc21	IDE cell inh 17.0 | IDE cell inh cf 38.2 | HEK cytotox 126.7
CCC(C)c1ccccc1NC(=O)c1[nH]c(C)c(C(C)=O)c1C (stereo not drawn)	none (no result: TLR4-MyD88 BLA)
Cc1c(CCC(=O)NCCCn2ccnc2)c(=O)oc2cc3oc4c(c3cc12)CCCC4	IDE cell inh 56.4 (no result: TLR4-MyD88 BLA) | IDE cell inh cf 33.4 | HEK cytotox inactive | FP fluor counter inactive
Cc1cc(C)n2c(=O)c3ccc(Cl)cc3nc2c1C#N	none
CN1C/C(=C/c2ccncc2)C(=O)/C(=C/c2ccncc2)C1	none (no result: TLR4-MyD88 BLA)
Cc1ccc(N2C(=O)c3cccc4c(N)ccc(c34)C2=O)c2cccnc12	IDE cell inh 83.9 (no result: TLR4-MyD88 BLA) | IDE cell inh cf 65.1 | HEK cytotox 68.2
CC(=O)c1sc(N/N=C\c2ccccc2O)nc1C	IDE cell inh 30.7 | IDE cell inh cf 47.5 | HEK cytotox inactive
Cc1ccc2ncnc(-c3ccccc3)c2c1	none (no result: TLR4-MyD88 BLA)
